Source: PubChem
HttQ103 aggreg = inhibitors of mutant huntingtin aggregate formation in PC12 cells; PC12 HttQ103-GFP aggregates, Acumen cytometry, 40 h; Potency, µM (titrated, usually from 46.1 µM), without a hit: top-dose activity change, negative = inhibition, most hits filed as inhibitors; actives 1.1% (n = 220,000); AID 1688; further: on the % scale 0 is the no-effect control and ±100 the full control effect; nearly all actives have a fitted effect of over 60% in size
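Steps: seed 1500 PC12 HTTQ103-GFP cells/well; add tebufenozide, 100 nM final; add compound titration; add ATPLite reagent; quantify GFP aggregates by laser scanning cytometry.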
Apoferritin bind = candidate novel general anesthetic via apoferritin binding. Potency, µM (highest dose often 77.5 µM), inactives show at the top dose activity change, negative = displacement, usual class: inhibitors. AID 485281. actives 0.074% (n = 350,000). P02791. apoferritin/1-aminoanthracene competitive binding, fluorescence; further: on the % scale 0 is the no-effect control and ±100 the full control effect; nearly all actives have a fitted effect of over 20% in size
Target sequence (P02791 2-175 limits assumed): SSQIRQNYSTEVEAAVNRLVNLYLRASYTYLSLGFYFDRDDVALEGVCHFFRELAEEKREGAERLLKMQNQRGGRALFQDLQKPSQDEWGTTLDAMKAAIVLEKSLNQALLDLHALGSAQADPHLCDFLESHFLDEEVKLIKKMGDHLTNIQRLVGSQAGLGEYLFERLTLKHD
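In PBS, apoferritin at 10 uM is loaded with 1-AMA from a 50% saturated solution. After 10 min of compound exposure at ambient temperature, reduced 535 nm fluorescence indicates probe displacement.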
Epigenetic derep = regulators of epigenetic silencing causing reporter derepression in mouse cells; AID 1865; murine LDR cells, GFP reporter derepression, 30 h; Potency, µM (highest dose often 53.9 µM), for the others: at the highest dose GFP activation, hits mostly activators; actives 0.2% (n = 280,000); further: % of control where 0% means no effect; nearly all actives have a fitted effect of over 60% in size
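GFP-positive cell count by laser-scanning cytometry (objects 20–120 um) after 30 h, 37 C compound exposure of murine LDR cells; reporter is CMV-GFP integrated at a silenced locus, inducible by HDAC or DNMT inhibitors.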
PTAP TSG101 blk = blocks PTAP/TSG101 interaction to inhibit HIV-1 budding. 340,000 tested, under 10 active. AID 493005. Fluorescence polarization, FITC-PTAP peptide / Tsg101 binding. Potency, µM (highest dose often 115 µM), inactives show top-dose activity change, negative = inhibition, actives largely listed as inhibitors; active means well fitted inhibition curve with a large enough effect in the main read-out, with a control signal flat, not every such curve was filed as active; inconclusive means small, poorly fitted or top-dose-only effect, or effect the other way, or a change in a side signal; inactive means no such curve, though single readings can be large or run the other way; further: % of control where 0% means no effect
Target sequence (Q99816 whole entry, looked up): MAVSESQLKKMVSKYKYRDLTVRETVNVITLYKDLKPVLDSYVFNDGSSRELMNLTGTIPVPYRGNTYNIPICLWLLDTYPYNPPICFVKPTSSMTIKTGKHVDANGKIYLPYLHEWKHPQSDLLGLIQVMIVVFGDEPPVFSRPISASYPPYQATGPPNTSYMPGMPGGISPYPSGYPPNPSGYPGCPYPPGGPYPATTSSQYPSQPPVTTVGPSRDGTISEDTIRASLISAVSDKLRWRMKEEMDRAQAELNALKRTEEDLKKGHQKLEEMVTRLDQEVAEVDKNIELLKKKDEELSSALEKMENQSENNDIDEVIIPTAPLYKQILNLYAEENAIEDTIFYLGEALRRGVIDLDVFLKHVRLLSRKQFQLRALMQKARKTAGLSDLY
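Fluorescence polarization binding of Tsg101 binding domain (10 uM final) to FITC-labeled PTAP peptide (50 nM final) in HEPES pH 7.5 buffer with NaCl, Tween 20, EDTA, TCEP. Compounds added before peptide; binding 20 min at RT.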
PINK1 expr mod = PINK1 expression modulation; PINK1 immunofluorescence, high-content cytometry, 24 h; Potency, µM (series often up to 76.6 µM), inactives show top-dose activation (PINK1 increase), actives largely listed as activators; actives 0.2% (n = 410,000); AID 624263; active means well fitted activation curve with a large enough effect; inconclusive means small, poorly fitted or top-dose-only effect; cell line not stated here; further: % of control where 0% means no effect; nearly all actives have a fitted effect of over 65% in size
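Fluorescence from anti-PINK1 antibody, together with nuclear and cell stains, was scanned on a laser-scanning cytometer. Before staining, stable-line cells were incubated 24 hours with compounds at 5 concentrations; primary antibody 12 h at 10 degrees C.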
HTT cytoprotect = protects HTT-Q103 PC12 cells, measured by ATP; PC12 HTT-Q103 induced, cytoprotection, ATP luminescence, 40 h; Potency, µM (titrated, usually from 56.4 µM), for inactives: cytoprotection (ATP increase), actives largely listed as activators; actives 0.14% (n = 230,000); AID 1471; further: % of control where 0% means no effect; nearly all actives have a fitted effect of over 45% in size
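PC12 cells stably carrying ecdysone-inducible Htt exon 1 (Q103)–GFP were induced with 100 nM tebufenozide (final) alongside library compounds in a dose series. Cytoprotection was scored as retained ATP by ATPlite luminescence.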
Active calls of the source: *; ? = inconclusive; . = not tested or not shown; [ ] = remark or other dose. This is one part of a sample in which hits are shown more often than they occur. Unless noted, the call rests on the fitted dose curve; in most records, active means well fitted curve in the direction sought with a large enough effect; inconclusive means small, poorly fitted or top-dose-only effect, or another doubt; inactive means no such curve, though single readings can be large; an effect the other way counts as inactive or inconclusive. Potency means the concentration at half of the fitted maximal effect.

SMILES	HttQ103 aggreg	Apoferritin bind	Epigenetic derep	PTAP TSG101 blk	PINK1 expr mod	HTT cytoprotect
COc1ccccc1NC(=O)Cn1nc(-c2ccc3c(c2)OCCO3)ccc1=O	-1%[9.22 µM]	11µM*	-2%	-3%	0%	8%[10 µM]
CS(=O)(=O)c1ccc(-c2cccc3c2OC(CNC(=O)c2ccnc(Cl)c2)C3)cc1 (centres undefined)	.	.	.	.	-1%	.
Cc1ccccc1-c1ccc2ncnc(N(C)C)c2c1	.	.	.	.	1%	-81%
O=C(Nc1ccc(Cl)cc1)N1CCC(c2nc(-c3ccccc3Cl)no2)CC1	11µM*	8%	0%	-9%	13%	-25%
O=C(c1ccccc1)N1CCC(c2nc(-c3ccc(S(=O)(=O)N4CCOCC4)cc3)no2)CC1	?	-19%	-1%	-10%	1%	-24%
COc1ccc(OC)c(-c2cc(Cl)c3c(c2)CC(CNC(=O)c2cnn4cccnc24)O3)c1 (centres undefined)	.	.	.	.	0%	.
N#CC1=C(N)N2C(=C(C#N)C1c1cccc(Br)c1)Nc1ccccc12 (centres undefined)	?	0%	1%	-1%	3.2µM*	-22%[10 µM]
COc1cc2cc3c(N)c(C(=O)NCc4ccco4)sc3nc2cc1OC	32%	-11%	-7%	-3%	10%	-10%[10 µM]
CNC(=O)c1c(NC(=O)c2ccc(S(=O)(=O)N3CCCc4ccccc43)cc2)sc2c1CCN(C)C2	-22%[9.22 µM]	-9%	22µM*	?	?	1%[10 µM]
CC(O)CN(C)CC/C=C1/c2ccccc2CSc2ccccc21 (centres undefined)	8.9µM*	-12%	1%	-5%	0%	6%[10 µM]
CNC(=O)CN1C(=O)C2C3C=CC(C3)C2C1=O (centres undefined)	9%	5%	0%	-5%	0%	18%[10 µM]
COc1cccc(CNC(=O)c2c(OC)cc(=O)n3c2CCN(C(=O)C2CC24CCCCC4)CC3)c1 (centres undefined)	.	.	.	.	-1%	.
Cc1cccc(NC(=S)N(CCCN2CCOCC2)Cc2cn(C)c3ccccc23)c1	8.9µM*	-6%	-1%	-4%	-3%	-39%[10 µM]
Ic1ccc(/C=C2\C=Cc3ccccc32)cc1	.	.	.	.	2%	.
O=[N+]([O-])c1ccccc1CN1CCN(Cc2c[nH]c3ccccc23)CC1	8.9µM*	-17%	-1%	-2%	2%	-109%
COCCN1C=C(C(=O)OC)C(c2ccc3c(c2)OCO3)C(C(=O)OC)=C1	6%[9.22 µM]	-1%	1%	-6%	.	-28%
CCCCn1c(=O)[nH]c2ccccc21	2%	-3%	2%	-2%	1%	-3%
O=C1C2=CC[C@@H]3C(=O)N(c4ccc(F)cc4F)C(=O)[C@H]3[C@H]2[C@H](O)[C@H]2O[C@H]12	.	8%[15.3 µM]	?	.	.	3.2µM*
O=C(Nc1nc2ccc(S(=O)(=O)N3CCCCC3)cc2s1)c1ccncc1	3.5µM*	-1%	-8%	0%	1%	-10%[10 µM]
Cc1ccc(F)c(C2C3C=CCC(c4cccc(-c5ccc(N(C)C)cc5)c4)C3C(=O)N2Cc2ccccc2)c1 (centres undefined)	3.2µM*	-3%	0%	3%	3%	-38%[10 µM]
N=c1c2c(n(Cc3ccc(Cl)c(Cl)c3)c3c1CCC3)CCCC2	-1%	-23%	-1%	-6%	?	-7%
CCNC(=O)c1c(NC(=O)c2nc(SC)ncc2Cl)sc2c1CCCC2	.	.	.	.	1%	.
CCC(C)NS(=O)(=O)c1ccc(S(=O)(=O)Nc2cc3c(cc2C(C)=O)OCO3)cc1 (centres undefined)	13µM*	?	-1%	-7%	1%[38.3 µM]	?
CC1Cc2ccccc2N1C(=O)CN(C)S(=O)(=O)c1cccc2cccnc12 (centres undefined)	0.032µM*	-24%	-6%	-2%	0%	-18%
Cc1ccc(CNC(=O)CSCc2ccccc2C)cc1	.	-2%	10%	.	0%	.
SMILES	HttQ103 aggreg	Apoferritin bind	Epigenetic derep	PTAP TSG101 blk	PINK1 expr mod	HTT cytoprotect
CC(C)Cn1c(N)c(C(=O)COC(=O)CC23CC4CC(CC(C4)C2)C3)c(=O)n(C)c1=O	7.1µM*	?	1%	-6%	6%	-8%[10 µM]
COc1cccc(Nc2nc(NCC3CCCO3)c3ccccc3n2)c1 (centres undefined)	10µM*	-13%	1%	-2%	0%	-132%
N#C/C(=C(/O)c1ccccc1F)c1nc2cc(C(F)(F)F)ccc2s1	20%[9.22 µM]	-2%	-1%	-8%	?	14%[10 µM]
Oc1ccc2ccccc2c1/C=N/Nc1ccccc1	?	-14%	0%	0%	6%	42%[10 µM]
O=c1c(O)c(-c2cccs2)oc2ccccc12	11µM*	177%	-11%	-2%	-5%[38.3 µM]	17%[10 µM]
Cc1cc(-c2c(C)[nH]n(-c3ccc(Cl)cc3)c2=O)n[nH]1	11µM*	5%	-2%	-3%	1%	-82%
Cc1onc(-c2c(F)cccc2Cl)c1C(=O)Nc1nnc(C(F)(F)F)s1	.	-9%	.	-12%	16µM*	.
Cc1nc2ccc(NS(=O)(=O)c3c(C)c(C)cc(C)c3C)cc2s1	13µM*	-10%	3%	2%	6%	-67%
CCn1cc(C(=O)O)c(=O)c2cc(F)c(N/N=C/c3ccccc3[N+](=O)[O-])cc21	?	-7%	-2%	0%	40µM*	0%[10 µM]
O=C(CSc1nccn1Cc1ccc(F)cc1)Nc1ccc2c(c1)OCCO2	.	3%	3%	.	-11%	.
O=C1C=CC(=O)C(C2=C3C(=O)N(CCc4ccccc4)CC(=O)N3CCC2)=C1	7.1µM*	0%	0%	-4%	6%	.
CCCCOC(=O)CCc1nc2ccccc2[nH]c1=O	8%	-17%	4%	-2%	2%	-9%
Cc1ccccc1-n1c(SC(C)C(N)=O)nnc1-c1cccnc1 (centres undefined)	2%	-15%	-1%	-5%	10µM*	-15%
O=C(NCCCN1CCOCC1)c1cc(-c2cccs2)on1	3%	-8%	14µM*	-13%	4%[38.3 µM]	33%[10 µM]
CCn1c(-c2ccccc2F)nc2cc(NC(C)=O)cc(C(=O)N(C)Cc3c(C)nc4ccccn34)c21	.	.	.	.	0%	.
CC(=O)[C@]1(O)Cc2c(O)c3c(c(O)c2[C@@H](O[C@H]2C[C@H](N)[C@H](O)[C@H](C)O2)C1)C(=O)c1c(O)cccc1C3=O	0.63µM*	-22%	?	.	.	-35%
Cc1ccc2nc(CN3CCN(S(=O)(=O)c4ccc(F)cc4)CC3)oc2c1	.	-8%	-3%	.	1%	.
O=S(=O)(c1ccc(NC(=S)Nc2ccccc2)cc1)N1CCOCC1	10%	-13%	-3%	-6%	0%	.
N#CC(C#N)=C1C=CC=CN1/C(=C\c1ccco1)C(=O)c1ccc(Br)cc1	?	-13%	?	-2%	-1%	32%[10 µM]
